# Experimental data: PubChem BioAssay (NCI)
# The panel holds about 79,000 compounds, 15% with a hit somewhere; the sample as a whole holds those more often. A number with no mark means an inactive call. Activity calls are given as the source filed them. Rule as the data show it: active = growth inhibition above about 70%; inactive = the rest.
# Columns and labels:
# [1] = NCI Yeast Anticancer Drug Screen. Data for the rad50 strain (AID 155);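 also: 0% = growth of vehicle-only cultures of the same strain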; settings: S. cerevisiae rad50 strain growth inhibition, hits give high values
# How it was run: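 Vehicle-treated cultures provide the reference for the growth inhibition reported for compound-exposed, repair-deficient yeast.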
# [2] = NCI Yeast Anticancer Drug Screen. Data for the mec2-1 strain (AID 157); settings: S. cerevisiae mec2-1 strain, hits give high values
# How it was run: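 Mutant yeast (mec2-1) grown with compound; growth inhibition relative to vehicle control reported.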
# [3] = NCI Yeast Anticancer Drug Screen. Data for the cln2 rad14 strain (AID 165);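 also: 0% = growth equal to vehicle treated cultures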; settings: S. cerevisiae cln2 rad14 strain, hits give high values
# How it was run: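 Readout is yeast growth inhibition versus vehicle-treated controls, using a strain with cln2 and rad14 alterations exposed to compound.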
# [4] = NCI Yeast Anticancer Drug Screen. Data for the bub3 strain (AID 167); settings: S. cerevisiae bub3 mutant strain, hits give high values
# How it was run: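 Mutant yeast screening strain plus compound; vehicle-treated cultures serve as the 0% inhibition reference.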
# [5] = NCI Yeast Anticancer Drug Screen. Data for the mlh1 rad18 strain (AID 175); settings: S. cerevisiae mlh1 rad18 strain growth inhibition, hits give high values
# How it was run: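 Genetically defined yeast (DNA repair-deficient) exposed to compounds; growth inhibition determined relative to vehicle.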
# [6] = NCI Yeast Anticancer Drug Screen. Data for the sgs1 mgt1 strain (AID 161);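 also: 0% = growth of cultures given vehicle only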; settings: S. cerevisiae sgs1 mgt1 strain, hits give high values
# How it was run: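 Compounds are added to genetically altered yeast, and growth is compared with cultures given vehicle alone to give percent inhibition.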
# [7] = at 5.0 µM (retest, dose inferred, filed as 0.5)
# [8] = at 50.0 µM (retest, dose inferred, filed as 5.0)
Structure (SMILES),"growth inhibition [1, 7]","growth inhibition [1, 8]",growth inhibition ([1]; at 50.0 µM),"growth inhibition [2, 7]","growth inhibition [2, 8]",growth inhibition ([2]; at 50.0 µM),"growth inhibition [3, 7]","growth inhibition [3, 8]",growth inhibition ([3]; at 50.0 µM),"growth inhibition [4, 7]","growth inhibition [4, 8]",growth inhibition ([4]; at 50.0 µM),"growth inhibition [5, 7]","growth inhibition [5, 8]",growth inhibition ([5]; at 50.0 µM),"growth inhibition [6, 7]","growth inhibition [6, 8]",growth inhibition ([6]; at 50.0 µM)
COC1OCCC[CH]1[Hg][Cl] (stereo unspecified),98% (active),99% (active),99.2% (active),100% (active),99% (active),99.3% (active),99% (active),99% (active),99.3% (active),99% (active),99% (active),99.5% (active),99% (active),99% (active),99.2% (active),,,
CC/C(=C\c1ccc(Cl)c(Cl)c1)[N+](=O)[O-],97% (active),99% (active),,52%,100% (active),,13%,99% (active),,60%,99% (active),,14%,99% (active),,99% (active),100% (active),
O=[N+]([O-])c1cccc([N+](=O)[O-])c1Cl,58%,96% (active),,22%,96% (active),,8%,12%,,-12%,33%,,7%,46%,,13%,88% (active),
O=C1C=C(N2CC2)C(=O)C=C1N1CC1,91% (active),98% (active),,90% (active),99% (active),,24%,25%,89.2% (active),20%,55%,87.7% (active),94% (active),97% (active),,27%,41%,88% (active)
CC(Cc1ccc2c(c1)OCO2)NN (stereo unspecified),-2%,37%,,-5%,6%,,-5%,-8%,,2%,34%,,-20%,16%,,-2%,59%,
O=C(CBr)OCCBr,59%,99% (active),,33%,99% (active),,25%,98% (active),,56%,99% (active),,29%,98% (active),,73% (active),100% (active),
C/C(=N\NC(=S)N1CC2CCC(CC2)C1)c1nccs1,89% (active),98% (active),,77% (active),99% (active),,86% (active),98% (active),87.2% (active),95% (active),99% (active),86.5% (active),95% (active),98% (active),,92% (active),99% (active),87% (active)
O=C([O][Hg][CH2]C1COC([CH2][Hg][O]C(=O)c2ccccc2)CO1)c1ccccc1 (stereo unspecified),98% (active),98% (active),,99% (active),99% (active),,97% (active),98% (active),90.6% (active),100% (active),99% (active),89.7% (active),98% (active),98% (active),,99% (active),99% (active),89.5% (active)
C[C@]12CCC(O)CC1=CC[C@@H]1[C@@H]2CC[C@]2(C)C(=O)[C@H](n3ccnc3)C[C@@H]12 (stereo partly specified),21%,54%,41.9%,12%,46%,58%,29%,51%,38.2%,20%,56%,38.9%,19%,51%,75.6% (active),,,
C[CH2][Sn]([CH2]C)([CH2]C)[CH2]C,6%,54%,,3%,22%,,-6%,12%,,0%,35%,,-8%,44%,,-3%,58%,
CC12CCC3C(CC=C4CC(SC(=N)N)CCC43C)C1CCC2=O (stereo unspecified),0%,33%,67.3%,5%,51%,48.3%,9%,19%,59.7%,11%,50%,66.8%,8%,31%,59.6%,,,
CCCCCCCNC(=O)CI,42%,99% (active),,13%,100% (active),,9%,94% (active),,52%,100% (active),,23%,99% (active),,33%,100% (active),
CC12OOC(c3ccccc31)c1c2ccc2ccccc12 (stereo unspecified),62%,98% (active),86% (active),94% (active),99% (active),93.5% (active),71% (active),99% (active),88.5% (active),97% (active),97% (active),90.5% (active),,,,,,
C=NCC#N,8%,8%,-12.9%,-1%,2%,-1.3%,11%,6%,67.3%,4%,-2%,5.25%,3%,3%,26.9%,,,
O=C(CBr)c1ccncc1,99% (active),99% (active),,100% (active),100% (active),,99% (active),99% (active),,100% (active),99% (active),,95% (active),98% (active),,100% (active),99% (active),
CCCC1CC[N-]CC1.CCCC1CC[N-]CC1.N#C[S-].N#C[S-].[Cd],31%,86% (active),,10%,59%,,9%,65%,,8%,56%,,-14%,46%,,10%,76% (active),
CC(=O)[CH-]C(C)=O.CC(=O)[CH-]C(C)=O.N=CC=N.[Sn+2],95% (active),98% (active),88.2% (active),,,,87% (active),97% (active),93.5% (active),98% (active),99% (active),93.3% (active),,,,98% (active),99% (active),94.2% (active)
CCC1CC[N-]CC1.CCC1CC[N-]CC1.N#C[S-].N#C[S-].[Cd],26%,85% (active),,16%,56%,,4%,54%,,5%,42%,,-16%,57%,,11%,71% (active),
C1CC[N-]CC1.C1CC[N-]CC1.N#C[S-].N#C[S-].[Cd],33%,86% (active),,18%,69%,,11%,57%,,10%,73% (active),,-4%,66%,,15%,81% (active),
CCC(=O)O.[Ag],98% (active),98% (active),91.2% (active),,,,98% (active),97% (active),90.3% (active),99% (active),97% (active),91% (active),99% (active),97% (active),90.3% (active),99% (active),98% (active),91.6% (active)
C/C(=N\Nc1ccccc1)C(CN(C)C)C(c1ccccc1)c1c(O)c2ccccc2oc1=O (stereo unspecified),24%,24%,88.2% (active),,,,5%,5%,86% (active),10%,10%,83.6% (active),12%,12%,86.5% (active),16%,16%,87.8% (active)
CC1CCN(C(CC(=O)c2ccccc2)C(=O)c2ccccc2)CC1 (stereo unspecified),20%,99% (active),,7%,100% (active),,9%,99% (active),,13%,100% (active),,-2%,98% (active),,21%,99% (active),
